Screening data deposited in PubChem by National Center for Advancing Translational Sciences (NCATS).
Shown are actives, neighbours in structure and some others; about 12% of the full set was active somewhere.
L3MBTL1 inh = qHTS Assay for the Inhibitors of L3MBTL1; hit rate 0.66% among 230,000; Potency, µM (highest dose often 57.1 µM), hits mostly inhibitors; Lethal(3)malignant brain tumor-like protein 1 (Homo sapiens), Q9Y468; AlphaScreen L3MBTL1–H3K9me1 peptide binding; AID 485360, 2010; further: nearly all actives have a fitted effect of over 60% in size
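L3MBTL1 (50 nM) pre-complexed 30 min with biotinylated H3(1-15)K9me1 peptide (75 nM), then compounds added for 30 min at room temperature; AlphaScreen streptavidin donor/nickel chelate acceptor beads (10 ug/mL final) read after 30 min dark incubation.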
JMJD2A Tudor inh = qHTS Assay for Inhibitors of JMJD2A-Tudor Domain. AlphaScreen JMJD2A-Tudor / H3K4me3 peptide binding. Potency, µM (highest dose often 114 µM), most hits filed as inhibitors. hit rate 4.4% among 390,000. Lysine-specific demethylase 4A (Homo sapiens), O75164; further: nearly all actives have a fitted effect of over 50% in size
Target sequence (O75164 whole entry, looked up, the tested form may be a part): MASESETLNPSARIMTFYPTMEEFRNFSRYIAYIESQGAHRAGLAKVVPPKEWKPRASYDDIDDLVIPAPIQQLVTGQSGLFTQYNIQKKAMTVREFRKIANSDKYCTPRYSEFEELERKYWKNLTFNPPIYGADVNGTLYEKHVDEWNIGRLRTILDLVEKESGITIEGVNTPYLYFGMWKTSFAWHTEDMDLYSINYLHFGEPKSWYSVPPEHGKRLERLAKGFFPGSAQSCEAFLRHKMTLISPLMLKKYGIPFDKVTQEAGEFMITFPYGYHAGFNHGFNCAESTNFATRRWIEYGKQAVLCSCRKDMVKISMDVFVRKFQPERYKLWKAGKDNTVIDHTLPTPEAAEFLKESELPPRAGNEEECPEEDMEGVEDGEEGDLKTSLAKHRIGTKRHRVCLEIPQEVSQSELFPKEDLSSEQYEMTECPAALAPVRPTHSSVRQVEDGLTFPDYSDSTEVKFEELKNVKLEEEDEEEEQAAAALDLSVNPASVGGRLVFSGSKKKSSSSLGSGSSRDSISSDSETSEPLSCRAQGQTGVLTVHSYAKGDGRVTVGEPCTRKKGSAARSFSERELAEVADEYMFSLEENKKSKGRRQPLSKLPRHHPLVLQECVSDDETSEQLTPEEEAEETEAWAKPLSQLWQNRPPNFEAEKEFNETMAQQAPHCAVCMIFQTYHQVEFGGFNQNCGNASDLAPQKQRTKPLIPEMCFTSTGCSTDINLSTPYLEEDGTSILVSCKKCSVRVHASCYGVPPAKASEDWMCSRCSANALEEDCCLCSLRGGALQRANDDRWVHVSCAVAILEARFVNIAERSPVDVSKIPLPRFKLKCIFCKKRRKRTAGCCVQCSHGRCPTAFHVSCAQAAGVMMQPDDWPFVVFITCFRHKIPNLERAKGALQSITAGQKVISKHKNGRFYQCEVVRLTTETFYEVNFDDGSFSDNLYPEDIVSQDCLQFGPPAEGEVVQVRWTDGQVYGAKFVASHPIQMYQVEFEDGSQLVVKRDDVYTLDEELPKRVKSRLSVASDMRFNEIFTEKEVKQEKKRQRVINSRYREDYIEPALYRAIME
HP1b chromo inh = HTS for Inhibitors of HP1-beta Chromodomain Interactions with Methylated Histone Tails; AlphaScreen HP1-beta / biotin-H3K9me3 peptide binding; Potency, µM (highest dose often 114 µM), usual class: inhibitors; hit rate 0.56% among 390,000; AID 540317, 2011; further: nearly all actives have a fitted effect of over 70% in size
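Compound inhibition of the preformed complex between 50 nM HP1-beta and 50 nM biotinylated H3K9me3 peptide was read by AlphaScreen. Buffer was PBS pH 7.4 with 0.01% Tween-20. Incubations ran 30 min at room temperature, with 10 ug/mL donor/acceptor beads.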
Sfp inh = qHTS Assay for Inhibitors of Bacillus subtilis Sfp phosphopantetheinyl transferase (PPTase) | hit rate 3.5% among 310,000 | Potency, µM, usual class: inhibitors | Biochemical Sfp PPTase activity, qHTS;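 further: the enzyme is Sfp with the accession as filed and its product quenches rhodamine fluorescence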
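Step 1, compound plus 15 nM Sfp-PPTase, 15 min, room temperature. Step 2, add rhodamine-CoA (5 uM) and BHQ-2-YbbR (12.5 uM). Step 3, read 525/598 nm fluorescence at 0 and 30 min.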
G9a inh = qHTS Assay for Inhibitors of Histone Lysine Methyltransferase G9a; Histone-lysine N-methyltransferase EHMT2 (Homo sapiens), Q96KQ7; G9a H3K9 monomethylation, AlphaScreen, 2 h; Potency, µM (titrated, usually from 102 µM), usual class: inhibitors; hit rate 8.8% among 350,000; further: nearly all actives have a fitted effect of over 75% in size
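Using a bead-based AlphaScreen, monomethylated H3K9 product from 2 h room-temperature reactions (G9a 20 nM, peptide 500 nM, SAM 20 uM) was detected with 0.5 ug/mL rabbit anti-H3K9me1 antibody.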
BAZ2B inh = qHTS Assay for Inhibitors of BAZ2B; Bromodomain adjacent to zinc finger domain protein 2B (Homo sapiens), Q9UIF8; AlphaScreen BAZ2B-H3K14Ac peptide displacement; Potency, µM (highest dose often 114 µM), most hits filed as inhibitors; hit rate 4.4% among 360,000; AID 504333, 2011; further: nearly all actives have a fitted effect of over 60% in size
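Protein-peptide AlphaScreen: BAZ2B 50 nM, b-H3K14Ac 50 nM, 1x PBS pH 7.4 + 0.01% Tween-20. Preincubation 30 min RT; cpd 30 min RT (top 110 uM); beads 20 min RT, light-protected.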
A number is an active result; n = inactive; u = inconclusive; x = not tested or not shown; ! = not active in a repeat; [ ] = dose if it differs, or a comment. The call rests on the fitted dose curve; in most records, active means well fitted curve in the direction sought with a large enough effect; inconclusive means small, poorly fitted or top-dose-only effect, or another doubt; inactive means no such curve, though single readings can be large; an effect the other way counts as inactive or inconclusive.

SMILES | L3MBTL1 inh | JMJD2A Tudor inh | HP1b chromo inh | Sfp inh | G9a inh | BAZ2B inh
CC(NC(=O)Cn1cc(C(=O)C2CC2)c2ccccc21)c1ccccc1 (stereo not drawn) | n | 79µM | n | n | n | n
CN(C)c1ccc(C=c2c3cc(O)ccc3n3c2cc(-c2ccccc2)[n+]3C)cc1 | x | 25.1µM | 50.1µM | x | x | x
CC(C)(C)OC(=O)N[C@@H](Cc1ccccc1)C(=O)N1CCC(C(=O)N[C@@H](Cc2c[nH]c3ccccc23)C(=O)O)CC1 | x | n | n | n | n | n
CCN1CCCc2cc(CN(CCN3CCOCC3)C(=S)Nc3ccccc3C)ccc21 | x | n[11.4 µM] | n | n | n | n
CCCCCCOc1ccc(C(=N)N(CCCC)CCCC)c2ccccc12 | x | x | x | 18µM | u | x
COCCNC(=O)/C(C#N)=C/c1ccc(O)cc1 | x | n | n | n | x | n
COc1ccc2[nH]cc(CCNC(=O)CCC3CCCCC3)c2c1 | n | u | n | n | n | u
Cc1ccc(C(=O)N2CCC(c3c[nH]c4ccccc34)(c3c[nH]c4ccccc34)CC2)cc1 | x | n | n | x | n | n
CCS(=O)(=O)n1nc(-c2ccccc2)nc1NCc1ccco1 | n | n | n | n | 25.1µM | n
O=C(Cc1ccccc1)NCc1ccc2c(c1)OCO2 | x | n | n | n | u | n
Cc1cccc(N(Cc2cc3ccccc3[nH]c2=O)S(C)(=O)=O)c1 | x | n | n | 56µM | n | n
Cc1cc(C(C)(C)C)cc(C)c1COC(=O)CN1C(=O)NC2(CCCC2)C1=O | n | n | n | x | n[12.7 µM] | n
COC(=O)/C=C/c1ccsc1NC(C)=O | n | n | n | 50µM | u | n
Cc1ccc(C2=NN(C(=O)CCl)C(c3ccco3)C2)o1 (stereo not drawn) | x | n | u | n | 40µM | n
COC(=O)c1ccc(NC(=O)CCS(=O)(=O)c2ccc(Br)cc2)cc1 | x | n | n | n | 56.2µM! | 56.2µM!
Clc1ccc(/C(Cc2nc3ccccc3[nH]2)=N\Nc2ccccc2)cc1 | u | u | n | n | 7.1µM | u
Cc1cc(C2=NNC(=NC3CCCCC3)SC2)c(C)n1-c1c(C)n(C)n(-c2ccccc2)c1=O | n | n | n | u | n | u
Cc1cc2cc(CNS(=O)(=O)c3ccc4ccccc4c3)ccc2n1C | n | u | n | n | u | u
COc1ccc(CCCC(=O)Nc2ccccc2F)cc1 | n | n | n | n | n | n
CC(C)[C@@H]1NC(=O)c2cc([N+](=O)[O-])cc(F)c2NCCC[C@@H](C(N)=O)NC(=O)[C@H](CO)NC1=O | n | x | x | n | 40µM | u
C[C@H]1CN([C@@H](C)CO)C(=O)Cc2cc(NC(=O)CCC(F)(F)F)ccc2O[C@H]1CN(C)S(=O)(=O)c1ccc(F)cc1 | n | n | n | x | x | x
Cc1cc2c(s1)c1c(C)nn(Cc3ccc(F)cc3)c(=O)c1n2C | n | x | x | x | n[12.7 µM] | n
Cc1ccc2nc(SCC(=O)c3ccc4c(c3)OCO4)[nH]c2c1 | n | n | n | 44.7µM | u | n
COCCN(C(=O)COC(=O)c1cccc2ccccc12)c1c(N)n(Cc2ccccc2)c(=O)[nH]c1=O | x | n | n | n | x | n
O=C(NCCC(=O)N1CCN(C(=O)c2ccco2)CC1)c1ccc(Br)cc1 | n | n | n | x | n[12.7 µM] | n
SMILES | L3MBTL1 inh | JMJD2A Tudor inh | HP1b chromo inh | Sfp inh | G9a inh | BAZ2B inh
O=C(Cc1nc2ccccc2[nH]1)c1ccc(Cl)cc1 | x | n | n | n | n | n
COc1ccc(C(=O)/C=C/c2ccccc2)c(O)c1 | u | u | u | 20µM | u | 44.7µM
O=C(Nc1cccc(F)c1)N1CC[C@@]2(CCCN(C(=O)c3cnccn3)C2)C1 | x | x | x | n | n[12.7 µM] | x
O=S1(=O)N=C(Oc2ccccc2-c2ccccc2)c2ccccc21 | x | n | x | x | x | x
Cc1nnc(NC(=O)C23CC4CC(C)(CC(C)(C4)C2)C3)s1 | x | n | n | x | x | x
COc1ccc(/C=C/C(=O)OCC(=O)NC(C)CCc2ccccc2)cc1 (stereo not drawn) | n | n | n | x | x | x
O=C(CNC(=O)c1ccc(Cl)cc1)OCc1cc(=O)n2nc(C3CCCCC3)sc2n1 | x | n | n | x | n | n
COc1ccc(OC)c(C2C(C(=O)c3cc4ccccc4o3)=C(O)C(=O)N2c2cc(C)on2)c1 (stereo not drawn) | n | n | n | n | u | n
